# Data: PubChem BioAssay AID1159580 (chemical genetic matrix, 2015)
# Among all 5,500 compounds or so, about 2,000 (36%) were called active. Roughly 18% stayed inconclusive and do not appear here. The list shows a part of the results. Unmarked numbers belong to inactive results. Rule as the data show it: active = normalized growth mostly below about 0.91 (no sharp cut-off); inconclusive = no clear call, values can overlap the other calls; inactive = mostly above about 0.92.
# Test: chemical genetic growth profiling, strain panel (AID 1159580);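 also: tested at 20 µM; growth read once vehicle control cultures reached saturation at 30 °C; 1 = growth at the plate median or of vehicle wells; lower values mean less growth of the strain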
# Conditions: S. cerevisiae deletion strains, growth OD
# [1] = locus YAR019C, strain CDC15, hits give low values
# [2] = locus YBL105C, strain PKC1, hits give low values
# [3] = locus YBR135W, strain CKS1, hits give low values
# [4] = locus YBR136W, strain MEC1, hits give low values
# [5] = locus YBR160W, strain CDC28, hits give low values
# [6] = locus YDL017W, strain CDC7, hits give low values
# [7] = locus YDL028C, strain MPS1, hits give low values
# [8] = locus YDL101C, strain DUN1, hits give low values
# [9] = locus YDL108W, strain KIN28, hits give low values
# [10] = locus YDL132W, strain cdc53, hits give low values
# [11] = locus YDL214C, strain PRR2, hits give low values
# [12] = locus YDR052C, strain DBF4, hits give low values
# [13] = locus YDR054C, strain cdc34, hits give low values
# [14] = locus YDR226W, strain ADK1, hits give low values
# [15] = locus YDR477W, strain SNF1, hits give low values
# [16] = locus YER123W, strain YCK3, hits give low values
# [17] = locus YER133W, strain GLC7, hits give low values
# [18] = locus YFL009W, strain cdc4, hits give low values
# [19] = locus YFL029C, strain CAK1, hits give low values
# [20] = locus YFR003C, strain YPI1, hits give low values
# [21] = locus YFR019W, strain FAB1, hits give low values
# [22] = locus YFR028C, strain CDC14, hits give low values
# [23] = locus YGR040W, strain KSS1, hits give low values
# [24] = locus YGR052W, strain FMP48, hits give low values
# [25] = locus YGR092W, strain DBF2, hits give low values
# [26] = locus YHR030C, strain SLT2, hits give low values
# [27] = locus YHR079C, strain IRE1, hits give low values
# [28] = locus YHR082C, strain KSP1, hits give low values
# [29] = locus YHR205W, strain SCH9, hits give low values
# [30] = locus YIL147C, strain SLN1, hits give low values
# [31] = locus YJL095W, strain BCK1, hits give low values
# [32] = locus YJL128C, strain PBS2, hits give low values
# [33] = locus YJL157C, strain FAR1, hits give low values
# [34] = locus YJR016C, strain ILV3, hits give low values
# [35] = locus YJR066W, strain TOR1 (second series), hits give low values
# [36] = locus YJR066W, strain TOR1, hits give low values
# [37] = locus YKL048C, strain ELM1, hits give low values
# [38] = locus YKL067W, strain YNK1, hits give low values
# [39] = locus YKL101W, strain HSL1, hits give low values
# [40] = locus YKL193C, strain SDS22, hits give low values
# [41] = locus YKL203C, strain TOR2, hits give low values
# [42] = locus YLR113W, strain HOG1, hits give low values
# [43] = locus YLR133W, strain CKI1, hits give low values
# [44] = locus YLR403W, strain SFP1, hits give low values
# [45] = locus YML070W, strain DAK1, hits give low values
# [46] = locus YMR001C, strain CDC5, hits give low values
# [47] = locus YMR205C, strain PFK2 (second series), hits give low values
# [48] = locus YMR277W, strain FCP1, hits give low values
# [49] = locus YNL006W, strain LST8, hits give low values
# [50] = locus YNL020C, strain ARK1, hits give low values
# [51] = locus YNL161W, strain CBK1, hits give low values
# [52] = locus YNL183C, strain NPR1, hits give low values
# [53] = locus YNL207W, strain RIO2, hits give low values
# [54] = locus YNL222W, strain SSU72, hits give low values
# [55] = locus YNL307C, strain MCK1 (second series), hits give low values
# [56] = locus YOL078W, strain AVO1, hits give low values
# [57] = locus YOL136C, strain PFK27, hits give low values
# [58] = locus YOR061W, strain CKA2, hits give low values
# [59] = locus YOR119C, strain RIO1, hits give low values
# [60] = locus YOR231W, strain MKK1, hits give low values
# [61] = locus YOR329C, strain SCD5, hits give low values
# [62] = locus YPL031C, strain PHO85, hits give low values
# [63] = locus YPL153C, strain RAD53, hits give low values
# [64] = locus YPL204W, strain HRR25, hits give low values
# [65] = locus YPL209C, strain IPL1, hits give low values
# [66] = locus YPL256C, strain CLN2, hits give low values
# [67] = locus YPR025C, strain CCL1, hits give low values
# [68] = locus YPR106W, strain ISR1, hits give low values
# [69] = locus YPR111W, strain DBF20, hits give low values
# [70] = strain NNK1, hits give low values
# [71] = strain TSCII, hits give low values
structure (smiles),measurement,setting,value
N#C/C(=N/Nc1ccc(F)cc1)C(=O)c1ccccc1,normalized growth,[1],0.853 (active)
same,normalized growth,[2],0.855 (active)
same,normalized growth,[3],0.842 (active)
same,normalized growth,[4],0.844 (active)
same,normalized growth,[5],0.862 (active)
same,normalized growth,[6],0.858 (active)
same,normalized growth,[7],0.859 (active)
same,normalized growth,[8],0.903 (active)
same,normalized growth,[9],0.859 (active)
same,normalized growth,[10],0.906
same,normalized growth,[11],0.913
same,normalized growth,[12],0.84 (active)
same,normalized growth,[13],0.853 (active)
same,normalized growth,[14],0.832 (active)
same,normalized growth,[15],0.756
same,normalized growth,[16],0.794
same,normalized growth,[17],0.885
same,normalized growth,[18],0.842 (active)
same,normalized growth,[19],0.841 (active)
same,normalized growth,[20],0.854 (active)
same,normalized growth,[21],0.913
same,normalized growth,[22],0.855 (active)
same,normalized growth,[23],0.693
same,normalized growth,[24],0.98
same,normalized growth,[25],0.769
same,normalized growth,[26],0.704 (active)
same,normalized growth,[27],0.826
same,normalized growth,[28],0.762
same,normalized growth,[29],0.799
same,normalized growth,[30],0.842 (active)
same,normalized growth,[31],0.731
same,normalized growth,[32],0.942
same,normalized growth,[33],0.907
same,normalized growth,[34],0.84 (active)
same,normalized growth,[35],0.836
same,normalized growth,[36],0.654
same,normalized growth,[37],0.895
same,normalized growth,[38],0.872
same,normalized growth,[39],0.839
same,normalized growth,[40],0.873 (active)
same,normalized growth,[41],0.883
same,normalized growth,[42],0.804 (active)
same,normalized growth,[43],0.815
same,normalized growth,[44],0.721
same,normalized growth,[45],0.854
same,normalized growth,[46],0.841 (active)
same,normalized growth,[47],0.821
same,normalized growth,[48],0.85 (active)
same,normalized growth,[49],0.853 (active)
same,normalized growth,[50],0.819
same,normalized growth,[51],0.863 (active)
same,normalized growth,[52],0.657
same,normalized growth,[53],0.83 (active)
same,normalized growth,[54],0.87 (active)
same,normalized growth,[55],0.795
same,normalized growth,[56],0.852 (active)
same,normalized growth,[57],0.885
same,normalized growth,[58],0.849
same,normalized growth,[59],0.783
same,normalized growth,[60],0.736
same,normalized growth,[61],0.868 (active)
same,normalized growth,[62],0.701
same,normalized growth,[63],0.757
same,normalized growth,[64],0.653 (active)
same,normalized growth,[65],0.876 (active)
same,normalized growth,[66],0.747 (active)
same,normalized growth,[67],0.863 (active)
same,normalized growth,[68],0.886 (active)
same,normalized growth,[69],0.862 (active)
same,normalized growth,[70],0.883 (active)
same,normalized growth,[71],0.844 (active)
CC(C)(C)c1ccc(N/N=C(\C#N)C(N)=O)cc1,normalized growth,[1],0.111 (active)
same,normalized growth,[2],0.0972 (active)
same,normalized growth,[3],0.109 (active)
same,normalized growth,[4],0.109 (active)
same,normalized growth,[5],0.114 (active)
same,normalized growth,[6],0.0979 (active)
same,normalized growth,[7],0.117 (active)
same,normalized growth,[8],0.115 (active)
same,normalized growth,[9],0.11 (active)
same,normalized growth,[10],0.142 (active)
same,normalized growth,[11],0.114 (active)
same,normalized growth,[12],0.146 (active)
same,normalized growth,[13],0.107 (active)
same,normalized growth,[14],0.117 (active)
same,normalized growth,[15],0.103 (active)
same,normalized growth,[16],0.104 (active)
same,normalized growth,[17],0.133 (active)
same,normalized growth,[18],0.105 (active)
same,normalized growth,[19],0.11 (active)
same,normalized growth,[20],0.0948 (active)
same,normalized growth,[21],0.103 (active)
same,normalized growth,[22],0.108 (active)
same,normalized growth,[23],0.108 (active)
same,normalized growth,[24],0.145 (active)
same,normalized growth,[25],0.101 (active)
same,normalized growth,[26],0.189 (active)
same,normalized growth,[27],0.214 (active)
same,normalized growth,[28],0.225 (active)
same,normalized growth,[29],0.000939 (active)
same,normalized growth,[30],0.107 (active)
same,normalized growth,[31],0.166 (active)
same,normalized growth,[32],0.0973 (active)
same,normalized growth,[33],0.112 (active)
same,normalized growth,[34],0.101 (active)
same,normalized growth,[35],0.0973 (active)
same,normalized growth,[36],0.207 (active)
same,normalized growth,[37],0.134 (active)
same,normalized growth,[38],0.118 (active)
same,normalized growth,[39],0.103 (active)
same,normalized growth,[40],0.109 (active)
same,normalized growth,[41],0.112 (active)
same,normalized growth,[42],0.212 (active)
same,normalized growth,[43],0.0995 (active)
same,normalized growth,[44],0.00739 (active)
same,normalized growth,[45],0.116 (active)
same,normalized growth,[46],0.112 (active)
same,normalized growth,[47],0.0978 (active)
same,normalized growth,[48],0.105 (active)
same,normalized growth,[49],0.0902 (active)
same,normalized growth,[50],0.0965 (active)
same,normalized growth,[51],0.112 (active)
same,normalized growth,[52],0.135 (active)
same,normalized growth,[53],0.102 (active)
same,normalized growth,[54],0.107 (active)
same,normalized growth,[55],0.109 (active)
same,normalized growth,[56],0.108 (active)
same,normalized growth,[57],0.122 (active)
same,normalized growth,[58],0.092 (active)
same,normalized growth,[59],0.119 (active)
same,normalized growth,[60],0.249 (active)
same,normalized growth,[61],0.101 (active)
same,normalized growth,[62],0.103 (active)
same,normalized growth,[63],0.0998 (active)
same,normalized growth,[64],0.108 (active)
same,normalized growth,[65],0.0972 (active)
same,normalized growth,[66],0.243 (active)
same,normalized growth,[67],0.112 (active)
same,normalized growth,[68],0.107 (active)
same,normalized growth,[69],0.131 (active)
same,normalized growth,[70],0.105 (active)
same,normalized growth,[71],0.106 (active)
